Screening data: PubChem BioAssay, National Center for Advancing Translational Sciences (NCATS)
A selection: hits, their analogues and other compounds. The true share with any hit is near 2.6%.
Cruzain inh Det: cruzain (T. cruzi) inhibition with detergent; purified cruzain, Z-FR-AMC fluorescence, 0.01% Triton; Potency, µM, usual class: inhibitors; actives 0.43% (n = 200,000); further: nearly all actives have a fitted effect of over 40% in size
Target sequence (P25779 123-467 limits assumed): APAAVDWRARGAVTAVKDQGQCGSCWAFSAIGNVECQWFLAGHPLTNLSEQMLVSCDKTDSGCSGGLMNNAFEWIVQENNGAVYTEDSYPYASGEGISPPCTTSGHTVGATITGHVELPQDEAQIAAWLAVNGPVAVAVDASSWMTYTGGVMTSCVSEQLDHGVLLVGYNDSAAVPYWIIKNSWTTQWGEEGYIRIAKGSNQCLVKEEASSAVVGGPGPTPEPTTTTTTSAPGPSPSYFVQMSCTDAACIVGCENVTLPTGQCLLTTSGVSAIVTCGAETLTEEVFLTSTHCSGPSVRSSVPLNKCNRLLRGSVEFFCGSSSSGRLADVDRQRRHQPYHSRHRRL
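Z-FR-AMC hydrolysis (2 uM substrate) by cruzain (1.5 nM) monitored kinetically at ex 360/em 450 nm after 15 min room-temperature compound exposure; 0.01% Triton X-100, pH 5.5, 5 mM DTT.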
Cruzain noTriton: cruzain (T. cruzi) inhibition without detergent; Potency, µM, usual class: inhibitors; actives 2.3% (n = 200,000); AID 1476; purified cruzain, Z-FR-AMC fluorescence, no detergent; P25779; further: nearly all actives have a fitted effect of over 40% in size
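Detergent-free condition (0.00005% Triton X-100) in acetate buffer pH 5.5 with DTT. 1.5 nM enzyme and compound were pre-mixed 15 min, then 2 uM Z-FR-AMC substrate added; reaction progress from fluorescence change between first and third reads (60 s).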
Numbers stand for hits; . = inactive; ? = inconclusive. The call rests on the fitted dose curve; in most records, active means well fitted curve in the direction sought with a large enough effect; inconclusive means small, poorly fitted or top-dose-only effect, or another doubt; inactive means no such curve, though single readings can be large; an effect the other way counts as inactive or inconclusive.

SMILES | Cruzain inh Det | Cruzain noTriton
COc1ccc(Cl)cc1NC(=O)CN1c2ccccc2S(=O)(=O)c2ccccc21 | . | 20µM
Cc1ccc(/C(N)=N/OC(=O)c2cc(-c3ccccc3)nc3ccccc23)cc1 | . | .
CCS(=O)(=O)c1cccc(C(=O)Nc2ccc(-c3nc4ccccc4s3)c(O)c2)c1 | . | .
CCN1C(=O)c2ccccc2Sc2ccc(NC(=O)Nc3cc(C)cc(C)c3)cc21 | . | .
Cc1ccc(NC(=O)c2ccc(=O)n(Cc3ccccc3C)c2)c(C)c1 | . | .
COc1cccc(Nc2nc3c(S(=O)(=O)c4cc(C)ccc4C)nnn3c3ccsc23)c1 | . | .
CNc1oc(-c2ccc(C)cc2)nc1P(=O)(c1ccccc1)c1ccccc1 | 11µM | .
CN(C)c1ccc(-c2noc(-c3ccccc3O)n2)cc1 | 22.4µM | 25.1µM
O=C(NC1(C(F)(F)F)C(=O)Nc2c1c(=O)[nH]c(=O)n2CCc1ccccc1)c1ccc(Cl)cc1 (stereo not drawn) | . | .
COc1ccc(CCNC(=O)CSc2nnc(-c3ccc(F)cc3)c3ccccc23)cc1OC | . | ?
CN(C)S(=O)(=O)c1ccc(N2CCCC2)c(C(=O)Nc2nc(-c3ccc(F)c(F)c3)cs2)c1 | . | .
COc1ccc(C2C=C(C34CC5CC(CC(C5)C3)C4)NC(=S)N2)cc1 (stereo not drawn) | . | 25µM
Cc1ccc(-c2noc(CCC(=O)Nc3ccc(C)cn3)n2)cc1 | . | 25µM
Cc1cc(NC(=O)Nc2nc3c(s2)CCCCCC3)ccc1Br | . | .
Cc1ccc(-n2c(COc3c(C)cccc3C)nnc2SCC(=O)Nc2nccs2)cc1 | . | 25µM
COc1ccc(Oc2ncc3nc(-c4cccs4)c(=O)n(Cc4cccs4)c3n2)cc1 | . | 7.94µM
COC(=O)c1ccc(C(NC(=O)OCc2ccccc2)/C(F)=C/[C@@H](C)C(=O)N(C)Cc2cccnc2)cc1 (stereo partly drawn) | . | ?
COC(=O)c1ccc(/C=N/Nc2nc(-c3ccc(C)cc3)cs2)cc1 | . | 12.6µM
O=C(Nc1ccc(Cl)c(Cl)c1)C1CC(=O)N(c2ccc(Br)cc2)C1 (stereo not drawn) | . | 20µM
O=C(c1csnn1)N1CCC2(CC1)CCN(c1ccncc1)CC2 | . | .
Cc1ccc2sc(NC(=O)CN3C(=O)CCC3=O)nc2c1C | . | .
Cc1ccc(Nc2c(-c3c[nH]c4ccccc34)nc3cc(C)ccn23)cc1 | . | ?
COc1ccccc1NC(=O)c1sc2nc(C)c(C(=O)Nc3ccc(C)cc3C)c(-c3ccco3)c2c1N | . | .
CCN(CC)c1ccc(CN(C(=O)c2cc(=O)c3ccccc3o2)C2CCS(=O)(=O)C2)cc1 (stereo not drawn) | . | .
CSc1nc(N(C)CCO)c2sc3nc(-c4ccco4)c4c(c3c2n1)CCC4 | 8.9µM | .
SMILES | Cruzain inh Det | Cruzain noTriton
CC(C)c1ccc(NC(=O)C(Cc2ccccc2)NS(=O)(=O)c2ccc3c(c2)oc(=O)n3C)cc1 (stereo not drawn) | . | .
CC(C)(C)C(=O)OCOP(=O)(OCOC(=O)C(C)(C)C)C(C)(Oc1ccc(O)cc1)P(=O)(OCOC(=O)C(C)(C)C)OCOC(=O)C(C)(C)C | . | ?
CC(/C=N\N1CCN(c2ccc(Cl)cc2)CC1)=C\c1ccccc1 | . | 7.9µM
CC1(c2ccccc2)CC(C)(C)N2C(=O)C3(C(C#N)=C(N)Oc4cc(O)ccc43)c3cccc1c32 (stereo not drawn) | . | .
CCS(=O)(=O)c1c(Nc2ccc(F)c(Cl)c2)sc(C(=O)c2ccccc2)c1N | . | .
O=C(Nc1ccc(F)cc1)c1cc2cc3ccc(Cl)cc3nc2o1 | . | .
Cc1cc2c(=O)n(Cc3ccco3)c(SCC(=O)c3ccc(Cl)s3)nc2s1 | . | 25µM
Cc1nn(-c2ccccc2)c(/N=C/c2ccc(O)cc2)c1-c1ccccc1 | . | .
CCc1ccccc1Nc1nn2c(=O)c3ccc(C(=O)Nc4ccc(OC)cc4)cc3nc2s1 | . | .
Cc1ccc(S(=O)(=O)N2CCCc3cc(NC(=O)c4cccc(Cl)c4)ccc32)cc1 | . | ?
COCCOC(=O)c1c(C)n(S(=O)(=O)c2ccc(C)cc2)c2ccc(NS(=O)(=O)c3ccc(C)cc3)cc12 | . | 10µM
O=C(CCN1C(=O)/C(=C\c2cccs2)SC1=S)Nc1nccs1 | . | .
CC(C)(C)C1CCc2c(sc(N)c2C(N)=O)C1 (stereo not drawn) | . | 25.1µM
COc1cc2c(cc1NC(=O)Cc1ccc(C)cc1)oc1ccccc12 | . | .
CCc1ccc(NC(=O)CC2C(=O)N(c3ccc(Cl)cc3)C(=O)N2Cc2cccs2)cc1 (stereo not drawn) | . | ?
COc1ccc(NCc2cc3cc4c(cc3n(CC(=O)Nc3ccc(F)cc3)c2=O)OCCO4)cc1 | . | 20µM
CCC(=O)N1c2ccc(S(=O)(=O)CCC(=O)NCc3ccc(OC)cc3)cc2CC1C (stereo not drawn) | . | .
COc1ccc(S(=O)(=O)c2c(Nc3cccc(C)c3C)sc(C(=O)c3ccccc3)c2N)cc1 | . | 6.3µM
Cc1ccc(NC(=O)c2cc3c(s2)CCC3)cc1S(=O)(=O)N1CCOCC1 | . | .
Cc1ccc(CN(Cc2ccco2)C(=O)c2ccc(Cl)cc2)o1 | . | .
COc1ccccc1CNC(=O)Cn1ncn2c(cc3sccc32)c1=O | . | .
Cc1ccc2[nH]cc(C(c3ccccc3)c3ccc(C)s3)c2c1 (stereo not drawn) | . | .
COc1ccc(-c2cc(OC(=O)c3ccc(Cl)cc3)c3c(C)oc(C)c3c(=O)c2)cc1 | . | .
O=C(COc1ccc(-c2nnco2)cc1)NCc1ccccc1Cl | . | .
CC1=NC(Nc2nc(C)c3ccccc3n2)=NC(C)(C)C1 | 20µM | 16µM
SMILES | Cruzain inh Det | Cruzain noTriton
Cc1ccc(NC(=O)Cn2c(-c3ccc4c(c3)OCO4)cn(-c3ccccc3)c2=O)cc1C | . | .
CC1CCCc2sc3nc(SCC(=O)c4ccc(Br)cc4)nc(N)c3c21 (stereo not drawn) | . | 10µM
Cc1onc(-c2ccccc2)c1C(=O)Nc1sc2c(c1C#N)CCC2 | . | .
N#C/C(=C\Nc1ccc2c(c1)OCCO2)c1nc(-c2ccccc2)cs1 | . | ?
COC(=O)c1c(NC(=O)c2ccccc2N(C)S(=O)(=O)c2ccccc2)sc2c1CCCC2 | . | 25µM
CCOc1cc(/C=C(/C#N)c2nc3ccccc3[nH]2)ccc1Oc1ccc([N+](=O)[O-])cn1 | . | .
Cc1ccc(Cl)cc1NC(=O)Nc1cccc(OCc2cc(=O)n3ccccc3n2)c1 | . | .
Cc1ccc(SCc2ccc(C(=O)Nc3cc([N+](=O)[O-])ccc3C)cc2)cc1 | . | .
CCOC(=O)c1noc2nc(C)n(CC(=O)Nc3cc(Cl)ccc3OC)c(=O)c12 | . | .
O=S1(=O)c2ccccc2N(Cc2ccc(Cl)cc2F)c2ccccc21 | . | 32µM
NC(=S)Nc1nc2ccccc2[nH]c1=O | 7.9µM | ?
Cc1ccc(NC(=O)c2cc(S(=O)(=O)N3CCc4ccccc43)ccc2F)cc1Cl | . | ?
CCN(CC)C(=O)Cn1c(=O)n(-c2ccc(OC)cc2OC)c(=O)c2c(C)c(C(=O)N(CC)CC)sc21 | . | .
COc1cc(OC)c2c(-c3cccc(-c4cccc(C)c4)c3)cc(=O)oc2c1 | . | 10µM
COc1ccc(N2CC(NC(=O)/C=C\c3ccccc3)CC2=O)cc1 (stereo not drawn) | . | .
CC1Cc2cc(-c3csc(NC(=O)Cc4ccccc4)n3)ccc2N1S(C)(=O)=O (stereo not drawn) | . | ?
CCOC(=O)c1cc2c(=O)n3ccccc3nc2n(Cc2ccco2)c1=NC(=O)c1cccc(C)c1 | . | .
O=C(COc1ccc2ccccc2c1Br)NC(=S)Nc1cccc(CO)c1 | . | 31.6µM
CCOc1ccccc1Nc1nc2ccccc2nc1NS(=O)(=O)c1ccc(Cl)cc1 | . | .
